Most compounds without a hit are left out; they make up all but 19% or so of the library.
DT40 TDP1 no CPT = qHTS for Inhibitors of human tyrosyl-DNA phosphodiesterase 1 (TDP1): qHTS in cells in absence of CPT; DT40 Tdp1-/- hTDP1 cells, no CPT, ATP luminescence, 48 h; Potency, µM (top dose mostly 46.2 µM), for the others: at the highest dose activity change, negative = growth inhibition, hits mostly inhibitors; 15% of 420,000 active; note: potency is the fitted concentration of half-maximal effect; nearly all actives have a fitted effect of over 55% in size
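Growth of hTDP1-complemented DT40 Tdp1-knockout cells is measured by ATP luminescence after at least 48 hr compound exposure at 37 °C, with DMSO substituting for the 20 nM CPT used in the parallel screen.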
HT1080 IDH1KD tx = qHTS for induction of synthetic lethality in tumor cells producing 2HG: qHTS for the HT-1080-IDH1KD cell line; HT-1080 IDH1 knockdown viability, ATP luminescence, 48 h; Potency, µM (doses to about 46.1 µM), inactives show at the top dose activity, negative = toxicity, most hits filed as cytotoxic; 2% of 360,000 active; AID 686971, 2013;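 note: potency is the fitted concentration of half-maximal effect; 0% = DMSO wells and -100% = cell-free medium wells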
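CellTiter-Glo luminescence after 48 h compound exposure at 37 degrees C of IDH1-knockdown HT-1080 cells in 5% FBS RPMI. %Activity scaled between DMSO wells and cell-free media wells, with curves fitted and assigned curve classes.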
DT40 TDP1 CPT = qHTS for Inhibitors of human tyrosyl-DNA phosphodiesterase 1 (TDP1): qHTS in cells in presence of CPT | chicken DT40 Tdp1-/-;hTDP1 cells + 20 nM CPT, ATP luminescence, 48 h | 12% of 420,000 active | Potency, µM (top dose mostly 46.2 µM), for the others: at the top dose activity change, negative = growth inhibition, most hits filed as inhibitors; note: potency is the fitted concentration of half-maximal effect; nearly all actives have a fitted effect of over 55% in size
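Chicken DT40 Tdp1-/- cells complemented with human TDP1, 400 cells/well, exposed to compounds plus 20 nM camptothecin for at least 48 h at 37 C; viability read as ATP content by CellTiter-Glo luminescence.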
IL-1B inflam inh = qHTS for Inhibitors of Inflammasome Signaling: IL-1-beta AlphaLISA Primary Screen; THP-1 LPS/ATP IL-1B secretion, AlphaLISA, 16 h; hits give low values; activity change, % at 57.5 µM; 4.7% of 360,000 active; AID 743279, 2014; in the data active = activity change below about -50%; inconclusive = mostly about -30% to -49%
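THP-1 cells pretreated 1 hr with compounds (up to 57.5 uM final), then stimulated with LPS (250 ng/mL final) plus ATP (1.25 mM final); secreted IL-1B measured by AlphaLISA after 16 hr, decreased signal indicating inhibition.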
HT1080NT lethal = qHTS for induction of synthetic lethality in tumor cells producing 2HG: qHTS for the HT-1080-NT fibrosarcoma cell line; HT-1080-NT fibrosarcoma viability, CellTiter-Glo ATP luminescence, 48 h; Potency, µM (doses to about 46.1 µM), inactives show top-dose activity, negative = less viability, hits mostly cytotoxic; 1.6% of 360,000 active; AID 686970, 2013;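 note: NT is the 2HG producing partner of a matched IDH1 knockdown line; potency is the fitted concentration of half-maximal effect; 0% = DMSO-treated cells and -100% = media-only wells without cells; nearly all actives have a fitted effect of over 55% in size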
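Viability of the 2HG-overproducing fibrosarcoma line after 48 hours of compound exposure at 37 degrees C was determined by luminescence with CellTiter-Glo, and concentration-effect curves were then fitted and categorized.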
Active calls of the source: *; u = inconclusive; x = no result shown; [ ] = another dose, or the depositor's remark. Unless noted, calls come from the whole dose curve; as a rule, active = well fitted curve in the direction sought with a large enough effect; inconclusive = small, poorly fitted or top-dose-only effect, or another doubt; inactive = no such curve, though single readings can be large; an effect the other way counts as inactive or inconclusive. Unless noted, % is set by controls: 0 for no effect and ±100 for the full control effect.

SMILES | DT40 TDP1 no CPT | HT1080 IDH1KD tx | DT40 TDP1 CPT | IL-1B inflam inh | HT1080NT lethal
Cc1ccc2[nH]c(=O)c(CNC(C)(C)C)cc2c1 | -15% | -1% | -7% | -2 | -2%
CC(=O)Nc1ccc(Nc2nc(Nc3ccc(Cl)cc3)nc(N3CCOCC3)n2)cc1 | 0.79µM* | x | 1.3µM* | x | x
Cc1ccc(NC(=O)CSc2nc3c(oc4ccccc43)c(=O)n2-c2ccc(F)cc2)c(C)c1 | -23% | x | -22% | x | x
O=C1C2C3C=CC(O3)C2C(=O)N1N=Cc1ccc2c(c1)OCO2 (configuration not stated) | -16% | 0% | -14% | -20 | 6%
CC1CCN(C(=O)C2CCN(S(=O)(=O)c3ccc(-n4cnnn4)cc3)CC2)CC1 | u | 12% | 1% | -9 | 17%
Cc1ccc(N2CC(C(=O)Nc3ccccc3OC(F)F)CC2=O)cc1 (configuration not stated) | -14% | -1% | u | 0 | -4%[9.24 µM]
Cc1ccc(NC(=O)CSc2nn(-c3ccccc3)c(=S)s2)cc1S(=O)(=O)N(C)C | 5.2µM* | u | 5.2µM* | -1 | -15%
COc1ccccc1OCC(=O)Nc1cc(S(=O)(=O)N2CCCCC2)ccc1N1CCCCC1 | 23µM* | 4% | 23µM* | -1 | 7%
O=CNc1cc(-c2cccc(F)c2)cn2c(-c3ccc(F)cc3)cnc12 | u | 18% | 29µM* | 2 | 1%
CCOc1ccc(NC(=O)c2c(NC(=O)c3cccc(C)c3)sc3c2CCC3)cc1 | -1% | x | -6% | x | x
CCc1ccc(CN(C)C(=O)CC2C(=O)NCCN2Cc2ccoc2)cc1 (configuration not stated) | -24% | 0% | -12% | -14 | 4%
Cc1nc(-c2ccc(F)cc2)c(CC(=O)N(C)CC(=O)Nc2ccc(Cl)c(C(F)(F)F)c2)s1 | u | 16µM* | u | -20 | u
Cn1c(=O)[nH]c(=O)c2c1nc(N1CCCC1)n2CCCSc1nc2ccccc2o1 | u | -4% | 23µM* | 12 | -24%
O=C(O)Cc1csc(-c2ccccc2)n1 | -8% | 0% | -8% | 35 | 8%
CN(C)S(=O)(=O)c1cccc(NC(=O)C(c2ccccc2)c2ccccc2)c1 | u | -20% | u | 32 | -9%
COc1ccc(NC(=O)c2cc(SC)ccc2Cl)cc1 | u | -25% | 23µM* | u | -11%
CCOc1ccc(CCN2C(=S)N([C@@H](Cc3ccc(O)cc3)CN3CCC[C@@H]3CN3C(=S)NC[C@@H]3Cc3ccccc3)C[C@@H]2Cc2ccc(O)cc2)cc1 | 4.1µM* | u | 3.7µM* | u | u
CC(C)CCNC(=O)COC(=O)/C=C/c1ccc2ccccc2n1 | u | 1% | u | -59* | u
COC(=O)c1ccccc1OCc1cc(=O)oc2ccc(C)cc12 | -10% | 5% | -8% | 25 | u
COc1ccc(NC(=O)c2cc(C3CCCCN3C(=O)CCc3ccccc3)on2)c(C)c1 (configuration not stated) | u | 3% | u | -3 | 3%
O=C(Nc1ccn(CCCNCc2cccc3ccccc23)c(=O)n1)OCc1ccccc1 | u | u | u | -62* | u
CCc1nc2c(OCc3cc(Cl)cc(Cl)c3)cccn2c1N(C=O)Cc1ccccc1 | u | u | 26µM* | u | u
CN1CCN(c2ccnc(N(C)CCCCCCN)n2)CC1 | u | x | 13µM* | x | x
Cc1cc(C(=O)NCc2nnc3n2CCN(Cc2ccc(F)cc2F)CC3)c(C)o1 | -9% | x | -25% | x | x
Cc1cccc(NS(=O)(=O)c2ccc3c(c2)CCN3C(=O)C2CCC2)c1 | 18µM* | x | 18µM* | x | x
SMILES | DT40 TDP1 no CPT | HT1080 IDH1KD tx | DT40 TDP1 CPT | IL-1B inflam inh | HT1080NT lethal
CC(=O)Nc1cccc(NC(=O)C(=O)NCC(c2ccco2)N2CCc3ccccc32)c1 (configuration not stated) | u | -26% | u | -8 | -21%
O=C1CCCN1CCCNc1nc(NCc2ccccc2)nc2ccsc12 | 18µM* | -11% | 18µM* | u | -8%
CC(=O)Nc1ccc(NCc2ccc(-c3ccccc3)cc2)cc1 | -16% | -2% | -24% | 0 | -6%
COc1ccc(OC)c(CNC(=O)c2cc3c(-c4ccc(OC)c(OC)c4)nn(C)c3s2)c1 | 8.2µM* | x | u | x | x
CCCC(=O)Nc1ccc(C(=O)COC(=O)C2CC2)cc1 | -19% | -6% | 0% | -9 | -1%
COc1ccc(NC(=O)Nc2nccs2)cc1 | 16µM* | u | 13µM* | 11 | u
O=C(Nc1nc(-c2ccco2)cs1)c1ccccc1 | u | 0% | 13µM* | -21 | 2%
O=C(CSc1nnc(-c2ccccn2)n1Cc1ccccc1)N1CCCC1 | -2% | 12% | -3% | 8 | 7%
CC(C)(C)c1ccc(O)c(O)c1 | u | u | 34µM* | -81* | u
CCOc1nc(NCCc2ccc(OC)c(OC)c2)nc(N2CCN(c3ccc(OC)cc3)CC2)n1 | 4% | -2% | -9% | -6 | -3%
Cc1ccc2nsnc2c1NS(=O)(=O)c1c(C)ccc2nsnc12 | -14% | 0% | 6% | 5 | -6%
COc1cccc(C(CC(=O)Nc2cccc3ccccc23)NC(=O)c2ccccc2)c1 (configuration not stated) | 1% | u | u | 6 | u
O=c1nc(SCc2c(F)cccc2Cl)nc(-c2ccccc2)[nH]1 | -23% | 1% | -20% | 18 | 8%
Cc1ccccc1OCC(=O)NCC(=O)OCC(=O)c1ccc(Br)cc1 | 2% | x | 6% | x | x
COc1cc(NC(=O)CCc2nc3cccnc3n2Cc2cccs2)cc(OC)c1OC | 16µM* | x | 16µM* | x | x
CCN(CC)CCOc1c(C)cccc1Cl | 10% | 8% | 0% | 13 | -1%
COCCCN1C(=O)C(CC(=O)NCc2cccc3ccccc23)CC(C(=O)N2CCCCCC2)=C1C (configuration not stated) | 12% | -8% | -6% | x | -2%
Cc1ccc(C2CC(C(F)(F)F)n3ncc(C(=O)NCc4ccco4)c3N2)cc1 (configuration not stated) | u | 2% | -28% | -19 | -2%
Cc1cccc(N2CCN(CCNC(=O)Nc3ccc(Cl)cc3)CC2)c1C | 13µM* | x | 13µM* | x | x
